# PRMT1 FP inh – blocks human protein arginine methyltransferase 1; recombinant PRMT1, activity-based probe fluorescence polarization; AID 652257; 370,000 tested, 1.3% active; Q99873; inhibition, % at 2.79 µM;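 active means inhibition above about 21% made by adding two undisclosed values, limit read from the data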
# MBD2 inh – MBD2-methylated oligo binding inhibition | Q9UBB5 | TR-FRET, MBD2 binding to methylated oligonucleotide | inhibition, % at 4.4 µM | 370,000 tested, 0.31% active | AID 686964; in the data active means inhibition above about 13%
# Target sequence (Q9UBB5 whole entry, looked up): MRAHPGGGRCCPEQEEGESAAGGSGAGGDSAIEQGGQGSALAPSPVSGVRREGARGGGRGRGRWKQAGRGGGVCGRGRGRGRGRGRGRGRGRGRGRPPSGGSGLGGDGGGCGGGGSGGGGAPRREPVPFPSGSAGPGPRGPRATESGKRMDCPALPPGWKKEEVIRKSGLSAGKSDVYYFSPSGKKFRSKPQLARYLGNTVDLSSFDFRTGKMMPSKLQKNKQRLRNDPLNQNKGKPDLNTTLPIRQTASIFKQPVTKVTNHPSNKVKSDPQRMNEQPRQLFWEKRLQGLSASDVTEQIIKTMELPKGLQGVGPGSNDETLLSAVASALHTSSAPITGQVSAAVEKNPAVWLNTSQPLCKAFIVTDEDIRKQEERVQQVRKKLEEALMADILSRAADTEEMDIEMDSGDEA
# LEDGF integ inh – blocks HIV-1 LEDGF/p75-dependent DNA integration | TR-FRET IN-LEDGF/p75 DNA integration, Eu/Cy5 | inhibition, % at 3.7 µM | 370,000 tested, 0.64% active | AID 743269;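 active means inhibition above the screen-wide mean plus 3 SD, cut at about 13% in these data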;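 further: signal is the Cy5 over europium emission ratio at 671 and 618 nm; 0% = plate median of compound wells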
# ABHD5-PLIN5 inh – inhibitors of human ABHD5-perilipin-5 interaction; Q00G26+Q8WTS1; Split G. princeps luciferase complementation, luminescence, 4 h; inhibition, % at 4 µM; 360,000 tested, 0.78% active; AID 602281;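 active means inhibition above the mean inhibition across every tested compound plus 3 SD, cut at about 22% in these data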;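 further: 0% = DMSO only wells and the 100% control is not disclosed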
# UHRF1 binding – UHRF1 methyl-DNA binding inhibition; inhibition, % at 4.4 µM; AID 687016; Q96T88; UHRF1 binding to methylated oligo, TR-FRET; 370,000 tested, 0.75% active; in the data active means inhibition above about 21%;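 further: UHRF1 SRA domain binding a hemimethylated CpG hairpin DNA probe; 0% = median of test compound wells and 100% = reference inhibitor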
# rCAG RNA binder – r(CAG) repeat RNA binding | TO-PRO-1 dye displacement fluorescence | inhibition, % at 3 µM | 370,000 tested, 1.3% active | AID 651821;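 active means inhibition above the plate cutoff, the mean of all test compounds on that plate plus 3 SD, cut at about 35% in these data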;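 further: 0% = DMSO alone and 100% = 100 µM mitoxantrone as full dye displacement; higher means more dye released from RNA so lower well fluorescence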
# The depositor's hits bear a star; . = not tested or not shown. Only some compounds are listed: those with a hit (about 4.1% of all), similar ones and a draw of the others.
SMILES,PRMT1 FP inh,MBD2 inh,LEDGF integ inh,ABHD5-PLIN5 inh,UHRF1 binding,rCAG RNA binder
Cc1cccc(N2C(=O)NC(=O)/C(=C\c3cccn3-c3ccc(Cl)cc3)C2=O)c1,11.5,-0.1,0.9,29.9*,-4.5,14.7
O=[N+]([O-])c1cc(O)c(O)c([N+](=O)[O-])c1,32.2*,-9.2,1.7,-2.2,-3.0,2.3
C=C1C(=O)C(C)=C2C(=O)N3Cc4[nH]c5ccccc5c4CC3(C(=O)OC)C12 (stereo not given),11.0,-5.5,3.4,.,-2.4,14.6
COc1ccc(N2C(=O)CC(=O)NC2=O)cc1,7.4,-4.4,-1.2,22.3*,-3.0,4.9
C=C1C(=O)O[C@@H]2C[C@@H](C)[C@@H]3C4OC4C(=O)[C@@]3(C)[C@@H](O)[C@H]12 (stereo not given in full),2.1,7.2,1.8,47.5*,-0.1,-2.0
CC(C)C(C(=O)NC(C)(C)C)N1C(=O)CN=C(c2ccccc2)c2ccccc21 (stereo not given),1.4,-0.6,-5.2,.,0.0,2.5
Cc1ccc(OC(=O)N(C)C[C@H]2OCc3cnnn3CCCC(=O)N([C@@H](C)CO)C[C@@H]2C)cc1,2.5,-5.3,1.6,.,0.6,-0.6
COc1cc(C2c3cc4c(cc3CC3COC(=O)C32)OCO4)cc(OC)c1OC (stereo not given),22.0*,2.7,-3.3,-1.6,-1.0,-2.1
O=[N+]([O-])c1ccc(O)c([N+](=O)[O-])c1,-2.6,-3.0,4.4,3.5,0.4,1.8
Cc1ccc(C[n+]2c(-c3ccc(C)cc3)cc(-c3ccc(C)cc3)cc2-c2ccc(C)cc2)cc1,.,.,.,38.0*,.,.
O=C(NCCN1CCC2(CC1)C(=O)NCN2c1ccccc1)c1ccc2ccccc2c1,0.6,-0.3,-4.3,.,-0.5,1.9
CC1CCN(CCc2nc3ccccc3[nH]2)CC1,2.2,6.3,-1.1,3.0,-1.8,-3.1
Cc1nc2c(=O)n(C)c(=O)nc-2n(C)n1,-1.5,16.1*,-24.6,-47.4,7.2,0.1
CN(C(=O)Oc1cccc2cccnc12)c1ccccc1,0.5,-4.8,1.6,3.5,-2.8,-1.4
O=C(NCCN1CCC2(CC1)C(=O)NCN2c1ccccc1)c1ccc(Cl)cc1,-1.5,-9.1,-1.4,.,-2.8,0.7
Cc1ccccc1[N+](=O)[O-],0.0,-5.0,0.7,4.9,-3.3,0.9
CC(C)S(=O)(=O)N1Cc2ccc(Br)cc2-n2nncc2C1,-1.4,-2.5,-5.7,.,2.4,0.9
O=C(O)CCn1cc(C=C2C(=O)NC(=O)NC2=O)c(-c2cc3ccccc3oc2=O)n1,19.0,-2.3,-4.9,22.2*,-2.5,7.1
CCN(C(=O)COC(=O)c1cn(C)c2ccccc12)c1ccc(F)cc1,-1.3,5.7,7.2,-3.2,21.6*,-2.1
COc1cccc(C(=O)C2CN(C)CC2c2ccc(Cl)cc2)c1 (stereo not given),4.1,2.5,0.9,4.7,69.7*,-6.7
C=C(C=O)CC1CC(O)[C@]2(C)OC3CC4OC5C[C@]6(C)O[C@]7(C)CCC8OC9C[C@]%10(C)OC%11C(C)=CC(=O)OC%11CC%10OC9C[C@@H](C)C8OC7CC6O[C@]5(C)C/C=C\C4OC3CC2O1 (stereo not given in full),-0.9,2.1,0.5,.,-3.0,.
O=C1CC=C2C3CC4N(CCC45c4cc(O)c(O)cc4N1C25)CC3=CCBr (stereo not given),16.5,15.3*,62.1*,10.4,31.1*,15.4
O=C1NC(=S)N(C2CC2)C(=O)/C1=C/c1ccc2c(c1)CCN2CCCCl,34.7*,0.7,8.3,-11.0,2.4,27.9
C[C@]12CC[C@@H]3c4ccc(O)c(O)c4CC[C@H]3[C@@H]1CC[C@@H]2O,35.2*,8.1,-0.6,5.6,1.4,17.2
COC(=O)C1=C[C@H]([C@@H](C)[C@H](OC)c2ccccc2Br)[C@@H]2[C@H]1c1ccccc1N2C,-2.7,-3.0,-0.4,.,-1.5,6.2
SMILES,PRMT1 FP inh,MBD2 inh,LEDGF integ inh,ABHD5-PLIN5 inh,UHRF1 binding,rCAG RNA binder
Brc1ccc2c(c1)-n1nncc1CNC2,-6.5,1.0,5.4,.,34.9*,1.6
COC(=O)C1=C(c2ccc(OC)c(OC)c2)C[C@@H]2CC[C@H]1N2C(=O)N1CCCCC1,-0.3,2.5,-0.2,-3.1,1.3,-9.0
O=C1CC=C2C3CC4N(CCC45c4ccccc4N1C25)CC3=CCO (stereo not given),-1.7,3.7,0.4,-0.8,-3.3,3.3
COc1ccc([C@@H]2C[C@H]3[C@@H](CN2)CON3C)cc1,0.4,0.6,2.8,.,-3.6,2.4
CCCC[C@@H](C)C[C@@H](C)C(=O)N(C)[C@@H](CC(C)C)C(=O)N[C@H](C(=O)N(C)[C@H](C(=O)N1C[C@@H](O)C[C@H]1C(=O)N1C(=O)C=C[C@@H]1C)C(C)C)C(C)OC(C)=O (stereo not given in full),.,.,.,43.0*,.,.
CCN(CCO)c1ccc(N=Cc2c(O)n(C)c(=S)[nH]c2=O)cc1,21.2*,-2.0,9.1,-2.7,-0.6,-1.2
Cc1ccc(CNCCc2ccccc2F)cc1,-2.1,10.2,2.1,0.2,24.9*,-1.4
CC1=C(C(=O)O)N2C(=O)[C@@H](NC(=O)CCCC(=O)O)[C@H]2SC1,23.3*,-1.2,-2.6,-8.4,-2.9,1.2
O=C(CN1C(=O)[C@@H](Cc2ccc(O)cc2)N=C(c2ccccc2)c2ccccc21)NC1CCCCC1,-1.1,-3.4,0.2,.,-1.0,4.1
O=C1NC(=O)C(Sc2ccccc2[N+](=O)[O-])C(=O)N1,56.5*,-2.0,3.7,-4.3,-1.3,4.7
Cc1cc(C)cc(N2C(=O)NC(=O)/C(=C/c3cccn3-c3ccc(Cl)cc3)C2=O)c1,3.4,-3.8,4.7,2.1,-1.1,7.5
O=P(Oc1ccc(-c2ccccc2)cc1)(N1CC1)N1CC1,0.9,1.4,-4.2,-3.4,2.8,8.3
CN(C(=O)Oc1ccc(Cl)c2cccnc12)c1ccccc1,-2.4,7.3,1.5,1.1,21.3*,-7.7
COc1ccc(C(=O)C2CN(C)CC2c2ccc(Cl)cc2)cc1 (stereo not given),-0.7,5.2,-0.2,1.9,3.3,-9.6
O=C(NC1CCCCC1)N1Cc2cc(Br)ccc2-n2nncc2C1,-2.6,-5.5,3.6,.,0.1,1.1
CC(C)(C)c1ccc(O)c(N=Cc2c(O)ccc3ccccc23)c1,31.3*,-0.6,4.6,2.2,3.0,6.3
CCOC(=O)[C@]12Cc3cc(OC)ccc3[C@H]1N(CC(=O)OC)C(=O)c1ccccc12,-3.0,7.9,9.2,4.2,23.6*,-0.7
N#CC(C#N)=NNc1ccc(S(N)(=O)=O)cc1,-0.1,-5.8,3.3,9.1,-1.9,66.7*
C[N+]1=C(N)NC2=C3CCCCC3ONC2C1 (stereo not given),3.3,6.2,6.9,.,1.7,.
CN1CCCC2c3ccccc3CCC21 (stereo not given),2.8,-2.8,-1.0,-3.1,21.6*,4.2

# High-throughput results deposited in PubChem BioAssay by The Scripps Research Institute Molecular Screening Center.
